This is a sample that favours compounds with a hit; in the whole collection about 0.52% have one here.
uPA generation = inhibitors of cell surface uPA generation; cell surface uPA generation assay, qHTS; Potency, µM (highest dose often 38.3 µM), for the others: top-dose activity change, negative = inhibition, usual class: inhibitors; 330,000 tested, 0.31% active; AID 540303; active = well fitted inhibition curve with a large enough effect; inconclusive = small, poorly fitted or top-dose-only effect; inactive = no such curve, though single readings can be large or run the other way; tested in mouse RAW 264.7 cells; note: nearly all actives have a fitted effect of over 55% in size
RGS4 inh = inhibitors of human regulator of G protein signaling 4; P49798; Transcreener GDP fluorescence polarization, RGS4-accelerated GTP hydrolysis; Potency, µM (highest dose often 114 µM), for inactives: at the highest dose activity change, negative = inhibition, most hits filed as inhibitors; 390,000 tested, 0.039% active; note: nearly all actives have a fitted effect of over 75% in size
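MLSMR compounds (23 nl, pin-transferred) preincubated 10 min at room temperature with a 500nM (2x) first reagent, then RGS4 at 900nM (2x) plus Transcreener GDP mix added; fluorescence polarization (620/688 nm) read before and after 90 min at 30 °C.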
KAT2A inh = GCN5L2 (KAT2A) acetyltransferase inhibition. Potency, µM (series often up to 58.9 µM), for inactives: top-dose activity change, negative = inhibition, most hits filed as inhibitors. AID 504327. Q92830. 390,000 tested, 0.21% active. GCN5L2 HAT assay, ThioGlo1 CoA-SH fluorescence
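Fluorescence readout, Ex340nm/Em540nm: ThioGlo1 (50uM final) reacts with free CoA thiol released as 20nM GCN5L2 acetylates H3(1-25) peptide (75uM) using acetyl-CoA (70uM). Compound and enzyme sat 15 min beforehand; 20 min room-temperature reaction.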
USP2a block = blocks human ubiquitin-specific protease USP2a; USP2 core, Ub-CHOP2 coupled fluorogenic reporter, 485/531; AID 463254; Potency, µM (series often up to 38.3 µM), for the others: at the top dose activity change, negative = inhibition, hits mostly inhibitors; O75604; 330,000 tested, 0.01% active;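 note: plate controls were DMSO wells for no effect and full inhibition by NEM control for full effect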
Target sequence (O75604 whole entry, looked up): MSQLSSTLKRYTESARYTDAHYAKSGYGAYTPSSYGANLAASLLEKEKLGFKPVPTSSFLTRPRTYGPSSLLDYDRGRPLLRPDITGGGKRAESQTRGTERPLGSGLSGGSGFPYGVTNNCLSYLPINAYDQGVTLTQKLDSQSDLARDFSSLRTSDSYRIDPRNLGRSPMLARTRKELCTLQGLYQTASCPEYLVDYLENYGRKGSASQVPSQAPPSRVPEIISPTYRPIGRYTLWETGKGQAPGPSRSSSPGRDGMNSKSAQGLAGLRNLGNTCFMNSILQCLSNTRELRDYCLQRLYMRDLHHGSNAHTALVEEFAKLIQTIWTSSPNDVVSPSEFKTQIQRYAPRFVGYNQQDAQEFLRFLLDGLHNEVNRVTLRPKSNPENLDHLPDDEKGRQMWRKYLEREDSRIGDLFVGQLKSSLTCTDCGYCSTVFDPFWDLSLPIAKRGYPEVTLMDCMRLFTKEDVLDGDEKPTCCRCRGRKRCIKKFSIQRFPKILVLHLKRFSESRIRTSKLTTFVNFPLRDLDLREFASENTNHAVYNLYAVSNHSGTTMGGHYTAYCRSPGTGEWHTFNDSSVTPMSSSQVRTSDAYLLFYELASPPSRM
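Deubiquitinase activity read as fluorescence (485/531 nm) after Ub-CHOP2 cleavage activates the enterokinase reporter on its substrate; USP2 core 10nM, Ub-CHOP2 and substrate 25nM each, 30min compound preincubation then 60min RT; data normalized to NEM, curves fitted.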
Eya2 inh = blocks the phosphatase activity of human Eya2. O00167. recombinant Eya2, OMFP fluorescence dephosphorylation (OMFP is methylfluorescein phosphate). Potency, µM (highest dose often 76.9 µM), without a hit: at the highest dose activity, negative = inhibition, hits mostly inhibitors. 330,000 tested, 0.006% active. AID 488837
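Eya2 protein (added as 0.2 uM solution) was preincubated with compound for 10 min at ambient temperature in 50 mM HEPES pH 7.5, 50 mM NaCl, 5 uM MgCl2, 0.05% BSA, 1 mM DTT. OMFP (added at 50 uM) then reacted 10 min; fluorescence read at 485/525 nm.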
BCR signal inh = inhibitors of chronic active B-cell receptor signaling; 340,000 tested, 0.05% active; ABC-DLBCL IkBa-CBG/CBR reporter, luminescence ratio, 4 h; AID 493014; Potency, µM (doses to about 46.1 µM), for the others: at the highest dose activity change, negative = inhibition, actives largely listed as inhibitors; active = well fitted inhibition curve with a large enough effect in the signal ratio, with a control signal flat, not every such curve was filed as active; inconclusive = small, poorly fitted or top-dose-only effect, or effect the other way, or a change in a side signal; the % refers to the signal ratio;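 note: plate controls were basal doxycycline-induced cells for no effect and cells given 10 µM MG132 for full effect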
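Concentration-response series (up to 46 uM) were applied to TMD8 dual-reporter cells for 4 h at 37C with doxycycline. Green/red ratio, after filter-overlap correction, defined %Activity; red signal alone was normalised to basal cells and zero luminescence.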
An asterisk follows results filed as active; i = inactive; ? = inconclusive; · = no result shown; [ ] = remark or other dose. Unless noted, calls come from the whole dose curve; as a rule, active = well fitted curve in the direction sought with a large enough effect; inconclusive = small, poorly fitted or top-dose-only effect, or another doubt; inactive = no such curve, though single readings can be large; an effect the other way counts as inactive or inconclusive. Unless noted, % is set by controls: 0 for no effect and ±100 for the full control effect; potency is the fitted concentration of half-maximal effect.

SMILES	uPA generation	RGS4 inh	KAT2A inh	USP2a block	Eya2 inh	BCR signal inh
Fc1ccccc1Nc1n[nH]c(=S)s1	-4%	?	18µM*	0%	3%	-28%
CCOc1ccc(C(=O)Nc2ccc(-c3nc4cc(CC)ccc4o3)cc2)cc1	·	0%	2%	·	·	·
COC(=O)/C=C/C(=O)N1CCN(c2ccccc2)CC1	-12%	-7%	2%	0%	-5%	?
CCc1ccc(/C=C2\CN(CC)Cc3c2nc2ccccc2c3C(=O)O)cc1	5%	-10%	2µM*	-10%	-8%	11%
O=C(N/N=C1\CCCc2ccccc21)c1cccc([N+](=O)[O-])c1	6%	-12%	32µM*	0%	-27%	?
Cc1ccc(-c2nc3ccccc3n2C)o1	-14%	-43%	-3%	2%	26%	-4%
CCCCCCCCCCCCC(O)C(=O)O (centres undefined)	·	50%[56.9 µM]	-21%	·	·	·
CCOc1cc(C2CC(=O)N3CN(C4CCCCC4)CSC3=C2C#N)ccc1O (centres undefined)	-5%	?	-12%	1%	4%	10%
CS(=O)(=O)N1CCN(c2ccccc2NC(=O)c2ccc(Br)o2)CC1	-14%	-13%	32µM*	1%	-5%	11%
CC(Sc1nc(=O)cc(N)n1CCc1ccccc1)C(=O)Nc1ccccc1C#N (centres undefined)	·	-6%	1%	·	·	·
COc1ccc(OC)c(/C=C/c2ccc3cccc(O)c3n2)c1	·	·	-7%	0%	-4%	11µM*
O=C(NCc1ccccn1)c1cc(-c2ccc(-c3ccccc3)cc2)nc2ccccc12	1.1µM*	-3%	-9%	1%	-3%	-3%
Cc1cc(=O)c2c(O)c3c(O)cc(O)c4c5c(O)cc(O)c6c(O)c7c(=O)cc(C)c8c1c2c(c34)c(c65)c78	·	i	18µM*	·	·	·
O=C(CCCn1c(=O)[nH]c2ccccc2c1=O)NCc1ccccc1Cl	·	22%	-2%	·	·	-5%
Cc1ccc(N2CCN(C(=O)c3c(C)oc4nc(C)nc(N5CCCC5)c34)CC2)c(C)c1	·	-4%	-8%	·	·	·
CC(=O)c1ccc(Nc2c([N+](=O)[O-])ccc3nonc23)cc1	0%	19%	1%	2%	11%	4%
C/C(CC(=O)Nc1ccc(Cl)cc1Cl)=N\NC(N)=S	·	-18%	-5%	-6%	4%	-1%
CCOc1ccccc1N1CCN(C(=O)c2cc3ccccc3cc2OC)CC1	3.5µM*	-7%	2%	-1%	17%	?
Cc1ccc(-c2csc(NC(=O)c3cccc(N4C(=O)CCC4=O)c3)n2)o1	3.5µM*	?	-15%	-1%	-23%	?
Cc1cnc2c3c(cc(Cl)c2c1)-c1ccccc1S(=O)(=O)N3	·	-51%	·	·	·	·
CC1(c2ccccc2)NC(=O)N(CC(=O)NCCC2=CCCCC2)C1=O (centres undefined)	7%	2%[11.4 µM]	28µM*	0%	0%	5%
Cc1ccc(-c2nc(C(Cl)Cl)c3ccccc3n2)cc1	1µM*	-13%	-15%	-1%	-2%	?
COc1cccc(N/C=C/C(=O)c2ccc(C)cc2)c1	8.9µM*	9%	-6%	-2%	-1%	?
O=C(O)CCc1c(C(=O)O)[nH]c2cc(Cl)cc(Cl)c12	·	·	8%	·	·	·
Cc1cc(NC(=O)c2ccc(Cl)cc2)cc(C)c1OCC(=O)N1CCOCC1	4µM*	-3%	-9%	-1%	-16%	-1%
C[C@]12CCC(=O)C=C1CC[C@@H]1[C@H]2[C@@H](O)C[C@@]2(C)[C@H]1CC[C@]2(O)C(=O)CO	·	·	-13%	·	·	·
COC(=O)[C@@H]1OC(c2ccccc2)O[C@H]1C(=O)OC	·	·	19%	·	·	·
COc1ccc(NC(=O)C(c2ccc(C)cc2)N(C)C(=O)/C=C\c2ccc3c(c2)OCO3)cc1 (centres undefined)	·	-2%	-12%	·	·	·
